Source: PubChem BioAssay
This is a sample that favours compounds with a hit; in the whole collection about 4.2% have one here.
TIM10 inh = TIM10 yeast growth inhibition | S. cerevisiae TIM10 strain growth, BacTiter-Glo luminescence, 24 h | inhibition, % at 10 µM | hit rate 1.4% among 330,000;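 active means inhibition of 40% or more at the single tested concentration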;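 further: wild-type TIM10 isogenic control strain grown at permissive 25 °C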
tim23-1 inh = tim23-1 yeast growth inhibition; S. cerevisiae tim23-1 growth, BacTiter-Glo luminescence, 24 h; AID 463212; inhibition, % at 20 µM; hit rate 1.3% among 330,000;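 active means growth inhibition of the mutant yeast at or above 50%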;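 further: temperature-sensitive mutant grown at 25 °C; plate controls were DMSO-treated mutant yeast for no effect and medium wells lacking yeast for full effect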
NALP3 yeast inh = blocks the NALP3 inflammasome reconstituted in yeast | Yeast reconstituted NLRP3/ASC/caspase-1, beta-gal luminescence, 24 h | inhibition, % at 10 µM | hit rate 0.39% among 330,000;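 active means inhibition of 50% or more; inactive means inhibition below 50%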;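 further: plate controls were induced DMSO wells for no effect and uninduced yeast grown without galactose for full effect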
NALP1 inh = inhibitors of NALP1 inflammasome in yeast. inhibition, % at 10 µM. hit rate 0.61% among 280,000. S. cerevisiae NALP1/ASC/caspase-1 growth, X-gal OD620, 72 h; in the data active means inhibition mostly above about 24%, no sharp cut-off; inactive means mostly below about 32%
V-ATPase pHluor = yeast V-ATPase proton transport regulation by pHLuorin. AID 504577. response, % at 10 µM. S. cerevisiae, pHLuorin cytosolic pH fluorescence. hit rate 0.37% among 350,000; in the data active means response mostly above about 7.3%, no sharp cut-off; inactive means mostly below about 5.4%; further: actives read high
tim10-1 inh = tim10-1 yeast growth inhibition; S. cerevisiae tim10-1 ts strain growth, BacTiter-Glo, 24 h; inhibition, % at 20 µM; hit rate 2.2% among 330,000;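 active means inhibition of at least 40%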;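 further: mutant grown at 25 °C; 0% = DMSO wells with yeast and 100% = wells holding no yeast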
* hit, by the source's call; . = no result shown.

SMILES | TIM10 inh | tim23-1 inh | NALP3 yeast inh | NALP1 inh | V-ATPase pHluor | tim10-1 inh
COc1ccccc1C(=O)n1nc(-c2cccnc2)nc1N | 6 | -7 | -4 | 19 | -3 | 0
COc1ccc(OC)c(S(=O)(=O)Nc2ccc(O)c3ccccc23)c1 | 11 | 17 | 12 | 104* | -3 | 18
CCC(=O)N1CCc2cc(Br)cc(S(=O)(=O)NCC3CCCO3)c21 (stereo unspecified) | -13 | -2 | 4 | 42 | 14* | 16
Cc1cc(NN)nc(NS(=O)(=O)c2ccccc2Cl)n1 | 14 | 6 | -4 | -1 | -2 | 9
CCOC(=O)c1cc(NC(=O)N(CC)CC)c(C)nc1C | -11 | 1 | 5 | 37* | 8 | 11
O=C(Nc1ccccc1Cl)C1CCN(S(=O)(=O)c2cccc3nonc23)CC1 | -14 | 22 | 27 | 37* | -5 | 19
O=C(Cc1ccc(Cl)cc1)Oc1cccc2cccnc12 | . | . | . | 78* | 1 | .
COC(=O)Nc1ccc(S(=O)(=O)N2CCC(C(=O)N3CCCC(C)C3)CC2)cc1 (stereo unspecified) | 5 | 8 | 7 | 38* | 4 | 4
O=C(CCl)Nc1ncc(S(=O)(=O)c2ccc([N+](=O)[O-])cc2)s1 | 5 | 32 | 5 | . | 2 | 16
CC(=O)NC(Cc1ccc(F)c(F)c1)C(=O)NC1CCN(C(=O)c2ccc(Cl)cc2)CC1 (stereo unspecified) | -2 | 9 | 2 | 32* | 4 | 18
CCc1cc(OCCCCNCc2ccccc2)ccc1Cl | -95 | 27 | 22 | 63* | -1 | -74
c1ccc(-c2ccc3sccc3n2)cc1 | 13 | 13 | 8 | . | -9 | 6
Cc1cc(Cl)c(OCCOCCN2CCC(C)CC2)c(Br)c1 | 13 | -6 | 17 | 52* | 4 | 0
Cc1cc(C)cc(N(CC(=O)N2CCCCCC2)S(C)(=O)=O)c1 | 1 | -5 | 5 | 4 | 2 | -11
COc1ccccc1N1CCN(CCCCCCOc2ccc(F)cc2)CC1 | 4 | -13 | 26 | 46* | -3 | -17
Fc1ccc(-c2nc3ccccc3[nH]2)cc1 | 34 | 19 | 41 | 36* | 2 | -23
CN(C)c1ccc(N2C(=O)CC(Sc3ccccc3C(=O)O)C2=O)cc1 (stereo unspecified) | 17 | 7 | 0 | 52* | 1 | 21
COc1ccc(Cl)cc1C(=O)Nc1ccc(S(N)(=O)=O)cc1 | -5 | 11 | 6 | 12 | -1 | 4
S=C(NCc1ccccc1)NC1CCSc2ccccc21 (stereo unspecified) | 22 | 28 | 24 | 27* | 2 | 23
CCOC(=O)N1CCC(Nc2c(NCCN3CCN(Cc4ccccc4)CC3)c(=O)c2=O)CC1 | -2 | 3 | 17 | 13 | 14* | 4
CC(=O)OCC1=C(C(=O)O)N2C(=O)[C@@H](NC(=O)Cc3cccs3)[C@H]2SC1 | 0 | 7 | -1 | 136* | 0 | 8
Cn1nc(C(=O)Nc2ccccc2)c2c1-c1ccccc1S(=O)(=O)C2 | -8 | -7 | 19 | -6 | 14* | 5
COc1ccc(C(=O)Nc2ccccc2C(=O)NC(C)C)cc1OC | 13 | 10 | 20 | 36* | 0 | 18
O=C(Cn1ccn(-c2ccc(F)c(Cl)c2)c(=O)c1=O)NCCc1ccccc1 | 0 | -3 | 26 | . | -1 | -20
CC(=O)/C=C(\C)Nc1ccccc1O | -46 | -18 | 21 | 43* | -1 | -83
SMILES | TIM10 inh | tim23-1 inh | NALP3 yeast inh | NALP1 inh | V-ATPase pHluor | tim10-1 inh
Cc1cc(Br)cc(Br)c1OCC(=O)NNC(=O)CCC(=O)NCc1ccccc1 | -7 | -12 | 12 | 6 | 2 | 12
COc1ccc(NC(=O)c2cc3cccc(OC)c3oc2=Nc2ccc(C(=O)O)cc2)cc1OC | . | . | . | 28* | -1 | .
Cc1ccc(C)c(/C=C2\CCn3c2nc2cc(C(=O)O)ccc2c3=O)c1 | 13 | 24 | 9 | 2 | -2 | 7
Fc1ccc2cc(-c3ccccc3)ncc2c1 | 17 | 40 | 28 | . | -2 | 14
CNc1ccc(/C=C2\COc3ccccc3C2=O)cc1[N+](=O)[O-] | 1 | 9 | 35 | 3 | -1 | 10
O=C(O)/C(=C\c1cccc([N+](=O)[O-])c1)c1ccc(S(=O)(=O)N2CCCCC2)s1 | 6 | 15 | 6 | 23* | -1 | 25
Nc1c(-c2ccc(Cl)cc2)cnn1-c1cc(C(F)(F)F)cc(C(F)(F)F)c1 | -5 | -1 | 1 | . | -2 | -5
COCCNC(=O)CSc1ncnc2sccc12 | -22 | 9 | -2 | 38* | 5 | 13
CC(C)(C)C(=O)C1=C(O)C(=O)N(Cc2ccccc2)C1c1ccccc1F (stereo unspecified) | -1 | 22 | 4 | -4 | 3 | 23
CCc1ccc(N=CC2=C(O)CC(c3ccco3)CC2=O)cc1 (stereo unspecified) | 5 | 40 | 16 | 38* | 12 | 25
CN(C)CCC(c1ccc(Cl)cc1)c1ccccn1 (stereo unspecified) | -8 | 0 | -4 | 5 | 1 | -2
c1ccc(CN2CCN(c3ncccn3)CC2)nc1 | . | . | . | 4 | . | .
CCOc1ccc(NC(=O)c2ccc(NC(=O)c3cn4c5c(c(N6CCN(C)CC6)c(F)cc5c3=O)OCC4C)cc2)cc1 (stereo unspecified) | -7 | 32 | 18 | 86* | 1 | 1
Fc1ccc(C2CC(c3ccccc3)Nc3ncnn32)cc1 (stereo unspecified) | 12 | 10 | -1 | 35* | 2 | 4
CC1=CCC[C@@H]2[C@@](C)(CC/C(C)=C/C(=O)O)[C@H](C)CC[C@@]12C | 7 | 27 | 46 | 44* | 0 | 11
COc1ccc(NC(=O)Cn2c(=O)sc3ccccc32)c(OC)c1 | -6 | 16 | -4 | 39* | -2 | 27
Cc1cc(C)nc(NC(=O)c2cc(-c3ccc4c(c3)OCO4)nc3ccccc23)c1 | 18 | 32 | 25 | 13 | 14* | 25
CC1(C)Cc2c(cnn2-c2cccc(F)c2)C(NC(=O)Cn2cccn2)C1 (stereo unspecified) | 16 | 21 | 2 | 1 | 4 | 16
COc1ccc(CCN2C(=O)CC(N3CCOCC3)C2=O)cc1 (stereo unspecified) | 12 | 9 | 1 | -8 | -5 | 12
Cc1ccc(C(=O)COC(=O)C2CC(=O)N(c3nc(-c4ccccc4)cs3)C2)cc1C (stereo unspecified) | 31 | 16 | 1 | 11 | 1 | 36
COc1ccc2cc(C)c3nnc(SCC(=O)Nc4cc(OC)c(OC)cc4C(=O)O)n3c2c1 | 4 | 16 | 5 | -9 | 0 | 30
O=C(O)c1ccc(NC(=O)c2cccc(NC(=O)c3cccs3)c2)cc1 | 13 | 1 | 14 | 36* | -3 | 4
